# Reference: PubChem BioAssay AID1850 (Southern Research Specialized Biocontainment Screening …, 2009)
# The campaign covered roughly 310,000 compounds. About 1,000 (0.32%) were called active. The list is a sample of the results. Results with a measured potency or affinity are listed apart. Values without a mark were called inactive. The rule behind the calls is not given here.
# Assay: PhoP regulon inhibitors, Salmonella typhi PhoP promoter GFP reporter, confirmatory (AID 1850);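 note: 0% = induced wells with vehicle and 100% = uninduced wells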
# Conditions: fluorescence, 4 h, at 50 µM, hits give high values
row,Compound,inhibition [%]
1,COc1cc([N+](=O)[O-])cc(/C=N/NC(=O)c2ccc(C)nc2)c1O,18.7
2,O=C(N/N=C/c1cccc([N+](=O)[O-])c1O)C(O)(c1ccccc1)c1ccccc1,2.48
3,COc1cc(/C=N/NC(=O)c2ccc(C)nc2)cc([N+](=O)[O-])c1O,2.56
4,COc1cc([N+](=O)[O-])cc(/C=N/NC(=O)c2cc(C)nc3ccccc23)c1O,21.1
5,COc1cc(/C=N/NC(=O)c2cccnc2)ccc1OC(=O)c1ccc([N+](=O)[O-])cc1,5.86
6,COc1cc([N+](=O)[O-])cc(/C=N/NC(=O)c2cncc(Br)c2)c1O,12.7
7,O=C(N/N=C/c1ccc(O)c([N+](=O)[O-])c1)C(O)(c1ccccc1)c1ccccc1,4.8
8,O=C(N/N=C/c1cc([N+](=O)[O-])ccc1O)Nc1ccccc1,17.7
9,CCc1ccc(NC(=S)N(CCCN2CCN(C)CC2)Cc2cccs2)cc1,0.49
10,Cc1nnc(SCC(=O)c2c(N)n(Cc3ccccc3)c(=O)n(C)c2=O)n1C,-13.4
11,CC(=O)N(c1ccccc1C)S(=O)(=O)c1ccc(Cl)cc1,-12.6
12,O=C(Nc1ccccc1)c1ccc(=O)n(Cc2ccc(F)c(F)c2)c1,-6.26
13,CCOC(=O)N1CCc2c(sc3c2c(=O)n(Cc2ccccc2)c(=O)n3Cc2ccc(C)cc2)C1,-2.36
14,CSc1ccccc1C(=O)C1CCCN(C(=O)c2csnn2)C1 (centres undefined),-11.4
15,COc1ccc(C(=O)NC2CC2)cc1OC1CCN(Cc2ccc(F)cc2Cl)CC1,-3.14
16,CC(O)(C#CCN1CCCC1)c1ccccc1 (centres undefined),-6.56
17,CCOC(=O)Cc1csc(NC(=O)c2sc3nc4ccc(C)cc4cc3c2N)n1,-5.8
18,Cn1c(-c2ccc3c(c2)OCO3)cnc1NCc1cccc(Cl)c1,2.65
19,Cc1ccc(CNc2ncc(-c3ccc4c(c3)OCO4)n2C)cc1,-2.15
20,Cc1ccccc1Nc1nnc(SCC(=O)N(C)C2CCS(=O)(=O)C2)s1 (centres undefined),-26.7
21,Cc1cccc(NC(=O)C2CCCN(S(=O)(=O)c3cccc4nsnc34)C2)c1 (centres undefined),11
22,COc1ccc(NC(=O)C2CCCN(C(=O)Nc3ccc(OC)cc3)C2)cc1 (centres undefined),13.2
23,O=C(NNc1ccccn1)C(=O)NNS(=O)(=O)c1ccc(F)cc1,-7.54
24,Cc1ccc(S(=O)(=O)NNC(=O)C(=O)NNc2ccccn2)cc1,1.07

row,Compound,inhibition [%]
1,CCOc1ccc2c(c1)OC(c1ccc(C)cc1)(C(F)(F)F)NC2=O (centres undefined),2.02
2,COC(=O)c1c(NC(=O)CSc2nnc(Cn3nnc4ccccc43)n2C)sc(C)c1C,8.24
3,Cc1sc2nc(CSc3nc4ccccc4s3)[nH]c(=O)c2c1C,-8.83
4,COc1ccc(NS(=O)(=O)c2cc(OC)ccc2OC)cc1,-1.85
5,Fc1ccccc1C1CC(c2ccco2)=Nc2ccccc2S1 (centres undefined),9.62
6,CC(=O)NC1Sc2ccccc2N=C1c1ccccc1 (centres undefined),-15.8
7,Cc1ccc(Cl)cc1N(CC(=O)N1CCCCCC1)S(C)(=O)=O,-3.02
8,Oc1ccc(CN2CCCCC2)c2cccnc12,-7.91
9,O=S(=O)(c1ccc(Cl)cc1)N1CCN(Cc2ccc(O)c3ncccc23)CC1,-17.9
10,O=[N+]([O-])c1cc(CN2CCN(c3ccccc3)CC2)c(O)c2ncccc12,4.63
11,Oc1ccc2ccccc2c1CN1CCN(c2ccccc2)CC1,2.7
12,CCCOCc1ccc(O)c2ncccc12,16.8
13,CCOc1cccc(CN2CCN(c3cccc(C(F)(F)F)c3)CC2)c1O,-5.55
14,c1ccc(N2CCN(Cc3ccnc4ccccc34)CC2)cc1,-4.89
15,CC(C)COCc1ccc(O)c2ncccc12,1.72
16,O=C(N/C(=C/c1ccco1)C(=O)N1CCOCC1)c1ccccc1Br,7.88
17,O=C(NC1CCCCC1)C(c1ccncc1)N(Cc1ccc(F)cc1)C(=O)c1ccccn1 (centres undefined),-1.84
18,CN(C)CC(O)COc1cc2ccccc2cc1C(=O)N1CCCCC1 (centres undefined),9.49
19,CCCCCCCC(=O)Nc1ccc(S(=O)(=O)Nc2nccs2)cc1,-7.23
20,O=C1CSC(c2cccc([N+](=O)[O-])c2)N1CCN1CCCCC1 (centres undefined),-7.55
21,CC(=O)c1c(N2CCOCC2)nc(=S)n(-c2ccc([N+](=O)[O-])cc2)c1C,3.58
22,Cc1cc(/C([O-])=C(/C(=S)Nc2ccc(F)cc2)[n+]2ccccc2)c(C)n1Cc1ccccc1Cl,-18.8
23,OCCN1CCN(c2ncnc3scc(-c4ccc(F)cc4)c23)CC1,4.62
24,OCc1ccc(O)c2ncccc12,0.16

row,Compound,inhibition [%]
1,Oc1ccc(CN2CCc3ccccc3C2)c2cccnc12,-5.43
2,COc1ccccc1N1CCN(Cc2ccc(OC)c(OC)c2OC)CC1,5.73
3,COc1ccccc1N1CCN(Cc2cc(Br)c(O)c3ncccc23)CC1,3.41
4,COCCn1cnc2c1c(=O)n(CC(=O)OCC(=O)NCCCc1ccccc1)c(=O)n2Cc1ccccc1,5.65
5,Cc1nc2cc(NC(=O)c3ccc(S(=O)(=O)N(C)c4ccccc4)cc3)ccc2o1,-24.8
6,CC(C)NC(=O)CCCc1ccccc1,-2.72
7,CCN1/C(=C/C=C/C=C/C=C/c2sc3ccccc3[n+]2CC)Sc2ccccc21,5.61
8,CC[n+]1c(/C=C(/C)SC)sc2ccccc21,-5.74
9,CN(C)c1ccc(/C=C/C=C/c2sc3ccccc3[n+]2C)cc1,14.1
10,CC[n+]1c(/C=C(\C)SC)sc2ccccc21,8.28
11,CC[n+]1c(/C=C/Nc2ccccc2)sc2ccccc21,11.1
12,CC[n+]1c(/C=C/C=C/N(C(C)=O)c2ccccc2)sc2ccccc21,-299
13,COc1ccc(/C=C/C2=CCN(Cc3ccc(OC)cc3)CC2)cc1,5.66
14,COc1ccc(CN2CC(C(N)=O)Oc3ccccc32)cc1F (centres undefined),-14.6
15,Cc1ccccc1C(=O)Nc1c(C(=O)N2CCCC2)cnn1-c1ccccc1,-11.9
16,CN(C)S(=O)(=O)c1ccc(NC(=O)COC(=O)CC2CC3CCC2C3)cc1 (centres undefined),-11.3
17,Cc1ccc(C)n1-c1ccccc1N,7.67
18,C/C(CC(=O)NC1C2CC3CC(C2)CC1C3)=N\NC(=O)Cc1cccs1 (centres undefined),5.86
19,CC(=O)c1coc2c1cc(O)c1ccccc12,-10.2
20,CC(=O)Oc1c(C)cc(O)c2ccccc12,-6.69
21,COc1ccc2[nH]cc(C(=O)CN3CCCC(C)(C)C3)c2c1,12.1
22,CCOC(=O)CCNC(=O)Nc1ccc2nc(C)n(Cc3ccccc3Cl)c(=O)c2c1,12
23,CC(=O)N(Cc1cc2cc(C)c(C)cc2n2nnnc12)CC1COCCO1 (centres undefined),-4
24,CC(C)N(Cc1nc(-c2ccccc2)no1)C(=O)c1ccc2c(c1)OCO2,1.2

row,Compound,inhibition [%]
1,COc1ccc(CCC(=O)NCCOc2ccc(Cl)cc2)cc1,-4.36
2,COc1ccc(NC(=O)CSc2nc3c(c(-c4cccs4)c2C#N)CN(C)CC3)cc1OC,0.71
3,CN1CCc2nc(SCC(=O)Nc3ccc(OC(F)(F)F)cc3)c(C#N)c(-c3cccs3)c2C1,-3.5
4,COc1ccccc1Nc1ccc([N+](=O)[O-])cc1N,2.25
5,CC1CC(C)CN(S(=O)(=O)c2ccc3c(c2)CC(C)N3C(=O)C2CC2)C1 (centres undefined),-20.4
6,CCc1ccc(-c2cc(C)no2)cc1S(=O)(=O)N1CCN(c2ccc(OC)cc2)CC1,-6.02
7,O=[N+]([O-])c1cccc2c(N3CCOCC3)ccnc12,-0.36
8,O=[N+]([O-])c1ccc(N2CCCC2)c2ncccc12,-3.29
9,Cc1cc(C)cc(OCC(=O)Nc2cccc(-c3nnc(-c4ccco4)o3)c2)c1,3.78
10,CCCCNC(=O)O[C@@H]1C[C@H]2CCC(=O)N3CC[C@@H](C1)[C@@H]23,4.97
11,CCC(C)c1ccc(NC(=O)c2[nH]c(C)c(C(C)=O)c2C)cc1 (centres undefined),-9.52
12,Cc1ccc(O)c(C=Nc2ccc3[nH]ncc3c2)c1,-7.82
13,COc1ccc(C=Nc2ccc3[nH]ncc3c2)c(O)c1,0.93
14,CC1=C(C#N)C(c2cccnc2)C2=C(N1)c1ccccc1C2=O (centres undefined),1.42
15,Cc1ccc(Nc2ccc(NCc3ccccc3)nn2)cc1C,-4.54
16,Cc1cccc(Nc2ccc(NCc3ccccc3)nn2)c1,5.48
17,O=C(O)/C=C/C(=O)N1CCN(c2ccc(F)cc2)CC1,2.57
18,Cc1c(Cc2ccccc2)c(=O)oc2cc(OCC(=O)N[C@@H](Cc3ccccc3)C(=O)O)ccc12,1.41
19,C#CCOCCOCCOCCNc1nc(N2CCN(C(=O)[C@H](CCC(=O)O)n3cc(C(N)CC(C)C)nn3)CC2)nc(N2CCN(C(=O)[C@H](Cc3cc4ccccc4[nH]3)n3cc(C(N)CC(C)C)nn3)CC2)n1 (some centres undefined),-7.76
20,C#CCOCCOCCOCCNc1nc(N2CCN(C(=O)C(Cc3cc4ccccc4[nH]3)n3cc(C(N)C(C)CC)nn3)CC2)nc(N2CCN(C(=O)C(Cc3cc4ccccc4[nH]3)n3cc(C(N)C(C)CC)nn3)CC2)n1 (centres undefined),37.5
21,C#CCOCCOCCOCCNc1nc(N2CCOCC2)nc(N2CCN(C(=O)[C@H](Cc3cc4ccccc4[nH]3)n3cc([C@@H](N)CC(C)C)nn3)CC2)n1,7.58
22,C#CCOCCOCCOCCNc1nc(N2CCN(C(=O)[C@H](Cc3cc4ccccc4[nH]3)n3cc(C(N)CC(C)C)nn3)CC2)nc(N2CCN(C(=O)[C@H](CCC(=O)O)n3cc(C(N)[C@H](C)CC)nn3)CC2)n1 (some centres undefined),-6.17
